This experiment concerns the target 15-hydroxyprostaglandin dehydrogenase [NAD(+)] (Homo sapiens) (UniProt P15428). The experiment is described as follows: Confirmation qHTS Assay for Inhibitors of HPGD (15-Hydroxyprostaglandin Dehydrogenase). The conditions noted are these: recombinant HPGD, NADH fluorescence, PGE2 substrate. An excerpt:
Assay Overview: Human 15-Hydroxyprostaglandin dehydrogenase (HPGD) catalyzes the inactivation of prostaglandin E2, and plays a major role in cancer biology by antagonizing the oncogenic potential of cyclooxygenase type 2 (COX2). Assays are available, based on absorbance/fluorescence increase of NADH with the substrate 15-OH prostaglandin E2. Inhibition of HPGD activity was screened by utilizing prostaglandin as an electron donor and NAD+ as an electron acceptor/cofactor. An increase in the fluorescence intensity due to conversion of NAD+ to NADH was used to measure the enzyme activity. This assay is a confirmation screen of primary qHTS protocol (See AID 894). References 1. Myung SJ, Rerko RM, Yan M, Platzer P, Guda K, Dotson A, Lawrence E, Dannenberg AJ, Lovgren AK, Luo G, Pretlow TP, Newman RA, Willis J, Dawson D, Markowitz SD. 15-Hydroxyprostaglandin dehydrogenase is an in vivo suppressor of colon tumorigenesis. Proc Natl Acad Sci U S A. 2006 Aug 8;103(32):12098-102. 2. […]
Buffer: 50 mM Tris-HCl, 0.01% Tween 20, pH 8. […] The plates were immediately transferred to and read 5 times every 30 seconds on ViewLux High-throughput CCD imager (Perkin-Elmer) using 360 nm excitation and 450 nm emission fluorescence protocol. The fluorescence intensity difference between the last and the first time points was used to compute reaction progress.
On the technique in general: Quantitative high-throughput screening tests each substance at several concentrations.

Each structure is given as a SMILES string. This is one part of the list. Activity calls are given as the source filed them. Calls come from the whole dose curve.

Our source for the Potency values is PubChem BioAssay AID2429 (National Center for Advancing Translational Sciences (NCATS), 2010).

Sequence of 15-hydroxyprostaglandin dehydrogenase [NAD(+)] (Homo sapiens) (P15428 whole entry, looked up): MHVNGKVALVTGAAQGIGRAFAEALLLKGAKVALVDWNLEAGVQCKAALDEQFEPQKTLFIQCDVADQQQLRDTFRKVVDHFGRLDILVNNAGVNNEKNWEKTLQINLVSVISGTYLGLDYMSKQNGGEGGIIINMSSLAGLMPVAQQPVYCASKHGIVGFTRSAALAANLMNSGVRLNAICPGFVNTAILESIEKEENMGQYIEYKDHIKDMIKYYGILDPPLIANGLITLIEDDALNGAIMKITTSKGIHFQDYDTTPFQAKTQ

Regarding `CCN(CC)C(=O)c1ccc(NC(=O)c2cc(-n3cnnc3)ccc2Cl)cc1`, the Potency was 7.08 µM (active).
